From publication PMC6919601, “Identification of Plasmodium dipeptidyl aminopeptidase allosteric inhibitors by high throughput screening” (PLoS ONE, 2019)
About 230 (0.21%) of roughly 110,000 compounds showed an effect of 50% or more. The entries come from a sample that favours strong results as a whole.

Each compound was assayed against DPAP1 (Plasmodium falciparum, UniProt Q8IIJ9) (assay: primary screen, percent inhibition; read by cleavage of a fluorogenic dipeptide substrate; higher = more effect of the substance).
Sequence of DPAP1 (Q8IIJ9 whole entry, looked up): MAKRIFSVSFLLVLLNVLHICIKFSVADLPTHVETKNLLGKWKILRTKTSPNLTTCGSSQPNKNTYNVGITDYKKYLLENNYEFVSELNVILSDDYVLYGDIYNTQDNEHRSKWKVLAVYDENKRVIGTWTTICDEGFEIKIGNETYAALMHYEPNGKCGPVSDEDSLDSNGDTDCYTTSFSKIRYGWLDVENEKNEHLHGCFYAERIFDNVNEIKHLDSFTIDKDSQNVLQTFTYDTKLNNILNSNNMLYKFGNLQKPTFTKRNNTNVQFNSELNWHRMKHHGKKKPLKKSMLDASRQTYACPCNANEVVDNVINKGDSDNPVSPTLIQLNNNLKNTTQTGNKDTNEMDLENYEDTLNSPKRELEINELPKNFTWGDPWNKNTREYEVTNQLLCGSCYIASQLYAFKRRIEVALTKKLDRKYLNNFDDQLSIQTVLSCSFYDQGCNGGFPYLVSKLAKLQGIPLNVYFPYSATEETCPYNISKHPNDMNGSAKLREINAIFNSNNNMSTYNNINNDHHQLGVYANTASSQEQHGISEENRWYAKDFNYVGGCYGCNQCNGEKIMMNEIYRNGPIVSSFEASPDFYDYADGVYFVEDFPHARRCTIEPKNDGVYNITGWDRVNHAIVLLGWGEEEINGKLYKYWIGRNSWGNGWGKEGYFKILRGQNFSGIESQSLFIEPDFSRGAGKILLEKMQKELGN
Parameters: species or system P. falciparum D10 trophozoite lysates; single well
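Note: 30 min substrate incubation versus DMSO and 10 µM JCP410 controls.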

SMILES | % Inhibition @ 10 uM [%]
Oc1ncnc2sc3c(c12)CCN(Cc1ccccc1)C3 | 6.74
Nc1ncnc2c1nc(S(=O)(=O)O)n2Cc1ccccc1 | -1.69
CC(=O)c1ccc(NC(=O)C(C)Oc2ccccc2C)cc1 (stereo not drawn) | -5.92
CC1=C(C(=O)Nc2ccc(Br)cc2)C(c2ccc(Cl)cc2)NC(=O)N1 (stereo not drawn) | 1.35
COc1ccccc1CC(=N)NOC(=O)c1ccccc1OC | 5.37
Cc1ccc2c(c1)c1c3n2CCN(Cc2ccccc2)C3CCC1 (stereo not drawn) | 1.26
CCS(=O)(=O)c1nc(S(=O)(=O)c2ccc(C)cc2)c(NCCc2ccccc2)s1 | -5.89
O=C1c2cccc3cccc(c23)C(=O)N1O | 13.1
COc1cccc(C2CC(=O)N3CN(C4CCCCC4)CSC3=C2C#N)c1OC (stereo not drawn) | 21.8
O=C(Nc1cccnc1)c1cc2n(n1)C(C(F)(F)F)CC(c1ccc(Br)cc1)N2 (stereo not drawn) | 2.99
COCCNC(=O)c1sc2ncn(CC(=O)N3CCC(C)CC3)c(=O)c2c1C | -2.17
COc1ccc(C2=N/C(=C\c3cccs3)C(=O)O2)cc1 | 11.6
COc1cc2c(CC(=O)Nc3ccccc3)c(O)c(C)c(NCc3ccccc3)c2cc1OC | 13.4
O=C(O)c1cc2n(n1)C(C(F)(F)F)CC(c1ccccc1)N2 (stereo not drawn) | -1.32
O=C1C2C=COC2C2c3ccccc3CCC2N1Cc1ccccc1 (stereo not drawn) | 0.727
NC(=O)/C=C/C(=O)Nc1ccccc1 | -3.13
COCCNC(=O)c1noc2c1COc1ccc(C)cc1-2 | -3.77
Cc1nc2scc(C)n2c(=O)c1S(=O)(=O)N1CCc2ccccc2C1 | -0.984
Cc1cc(C)c2c(n1)SCC(=O)N2CC(=O)NCc1cccc(Cl)c1 | -6.01
Cn1c(=O)c2c(nc(CN3CCc4ccccc4C3)n2CCCc2ccccc2)n(C)c1=O | 59.1
N#C/C(=C\c1c(Oc2ccccc2Cl)nc2ccccn2c1=O)c1nc2ccccc2[nH]1 | -1.86
N#CC1=C(N)SC(N)=C(C#N)C1c1cccnc1 | 0.731
CCC1CCCCN1CCCNC(=O)c1cc2cc3cc(OC)ccc3nc2s1 (stereo not drawn) | 1.22
Cc1cc(C)nc(SC(=O)c2ccc(Cl)cc2Cl)n1 | -5.13
N#CC1=C(S)NC(=O)C(C#N)C12CCCCC2 (stereo not drawn) | 57.8

SMILES | % Inhibition @ 10 uM [%]
CCOC(=O)c1sc(N2C(=O)c3oc4ccccc4c(=O)c3C2c2ccc(O)c(OC)c2)nc1C (stereo not drawn) | 2.16
c1cncc(C(c2c[nH]c3ccccc23)c2c[nH]c3ccccc23)c1 | 92.4
Cc1ccc(S(=O)(=O)c2cc3c(=O)n4ccccc4nc3n(C)c2=N)cc1 | 57.9
Cc1ccccc1C1CC(=O)N2CN(C3CCCCC3)CSC2=C1C#N (stereo not drawn) | 24
O=C(c1ccccn1)c1conc1C(=O)c1cccs1 | 1.82
Cc1nn2c3ccccc3nc2c2ccccc12 | 5.3
O=S(=O)(c1ccccc1)N1CCN(c2ccccc2)CC1 | 5.09
Cc1ccc(S(=O)(=O)N2CCCC2)cc1S(=O)(=O)N1CCCC1 | 1.52
COc1ccc(OC)c(NC(=O)c2ccc(OC(C)C)cc2)c1 | -1.88
CC(C)CC(=O)Nc1ccc(-c2nc3cc(Cl)ccc3o2)cc1 | -1.57
Cc1nc2c(c(C)c1CCC(=O)N1CCC(C)CC1)c(=O)n(C)c(=O)n2C | -3.1
c1ccc2c(Cc3nn[nH]n3)c[nH]c2c1 | 85
O=C1/C(=C\c2cccnc2)CN(Cc2ccccc2)C/C1=C\c1cccnc1 | 0.287
CCc1ccc(C2CC(=O)N3CN(Cc4ccco4)CSC3=C2C#N)cc1 (stereo not drawn) | 33.6
Cc1cc(Cl)ccc1N(CC(=O)Nc1ccc2c(c1)OCO2)S(=O)(=O)c1ccccc1 | 8.03
O=C(CCN1C(=O)c2ccccc2C1=O)NCC1CCCO1 (stereo not drawn) | -0.349
CCOc1ccc(C2CC(=O)N3CN(Cc4cccnc4)CSC3=C2C#N)cc1 (stereo not drawn) | 56
Cn1c(=O)c2c(nc(CN3CCc4ccccc4C3)n2CCc2ccccc2)n(C)c1=O | 2
CN(Cc1ccccc1)Cc1ccc(O)cc1 | -1.78
Cc1cccc(NC(=O)C2CC3CCC2C3)n1 (stereo not drawn) | -2.66
NC(=O)c1sc2nc(N3CCOCC3)c3c(c2c1N)CCCC3 | 50.2
O=C(Nc1ccc2c3c1C1C=CCC1CN3CC1CC=CC21)c1ccccc1 (stereo not drawn) | 2.4
Cc1nc2c(c(C)c1CCC(=O)N1CCC(N3CCCCC3)CC1)c(=O)n(C)c(=O)n2C | -6.91
C/C(CCC1CC(C)OC1=O)=N\NC(N)=S (stereo not drawn) | -1.6
CCc1c(O)n(-c2ccccc2)c(=S)[nH]c1=O | 0.526

SMILES | % Inhibition @ 10 uM [%]
CC(=O)Nc1sc2c(c1C(N)=O)CCCCCC2 | 2.65
COc1ccc(C(=O)/C=C/c2ccco2)cc1 | 60.2
O=C1C(Nc2cccc(Br)c2)=C(N2CCCCC2)C(=O)c2ccccc21 | 1.84
COc1ccc(S(=O)(=O)N2CCSC2c2ccccc2)cc1 (stereo not drawn) | 3.19
Fc1ccccc1-n1cc(-c2ccccc2)nc1S | 45.3
CN(C1CCCCC1)S(=O)(=O)c1ccc(C(=O)Nc2nc(-c3ccccn3)cs2)cc1 | -1.4
Cc1cc(/C=C2/SC(=O)N(C(C)C)C2=O)c(C)n1-c1ccncc1 | -0.68
NCCSc1nnc2c(n1)[nH]c1ccccc12 | 77.5
COc1ccc(Br)cc1C1CC(=O)N2CN(C)CSC2=C1C#N (stereo not drawn) | 58.8
Cc1ccc(NC(=O)CN2C(=O)S/C(=C\c3ccccc3O)C2=O)cc1 | 50.5
CC(C)Cc1c(C#N)c(SCC(N)=O)nc2c1CCCC2 | 9.71
COc1ccc(NC(=O)C2=C(C)NC(=O)NC2c2ccc(C)cc2)cc1 (stereo not drawn) | -2.18
COc1ccc(C(=O)NCc2nnc(SCC(=O)Nc3nnc(C)s3)o2)cc1 | 84
CCCc1nc2ccccc2n1Cc1ccccc1OC | 0.913
CCOc1cc(Br)c(C=C2C(=O)NC(=O)NC2=O)cc1OC | -2.39
Cc1sc(NC(=O)COc2ccc(Cl)cc2Cl)c(C#N)c1C | 1.25
CCCCN(CC)C(=O)c1cc2cc3cc(OC)ccc3nc2s1 | -1.55
CCn1c(C(=O)N2CCC(C(=O)NCCN(CC(C)C)CC(C)C)CC2)cc2sccc21 | -5.19
CCC(C(=O)NCc1ccc(OC(C)C)cc1)n1nc(C)c2sc3ccccc3c2c1=O (stereo not drawn) | 2.8
CCc1nn(-c2cc(Oc3ccc(C)cc3)ncn2)c(N)c1C(N)=O | 60.5
CCOC(=O)N1CCN(C(=O)Cc2cn(C)c3ccccc23)CC1 | 85.9
CC(=O)Nc1ccc(NC(=O)CN(c2cccc(F)c2)S(C)(=O)=O)cc1 | 8.06
CCCN1C(=O)c2n[nH]c(C)c2C1c1cccnc1 (stereo not drawn) | -4.67
CC1(C)CC2=NCC(=O)NC2=C(O)C1 | 59.8
CCCNc1nc(-c2ccc(C)cc2)cs1 | 3.33

SMILES | % Inhibition @ 10 uM [%]
Cc1ccc(-c2nc(CSCC(=O)Nc3cc(C)on3)c(C)o2)cc1 | -2.14
Cc1cccc(C)c1-n1c(C)cc(/C=C2\C(=N)N3N=C(S(C)(=O)=O)SC3=NC2=O)c1C | 5.1
O=C(Nc1nccs1)c1ccc(COc2ccccc2Cl)o1 | -5.98
COCCN1C(=O)/C(=C/c2ccc(C)cc2)S/C1=N\c1ccccc1 | -11.1
COc1ccc(-c2nc(CSc3nnc(C)n4c3cc3oc(C)cc34)c(C)o2)cc1 | 3.61
O=C(/C=C/c1ccco1)c1ccc(C(=O)/C=C/c2ccco2)cc1 | -0.268
COc1ccccc1-c1coc2cc(OCC(=O)O)ccc2c1=O | -1.92
CCOc1cc(C2c3c(-c4ccccc4O)n[nH]c3C(=O)N2Cc2ccco2)ccc1O (stereo not drawn) | 52.6
Cc1ccc(C2CC(=O)N3CN(CCC(C)C)CSC3=C2C#N)cc1 (stereo not drawn) | 43.8
CCc1nn(-c2cc(Oc3ccccc3)ncn2)c(N)c1C(N)=O | 0.686
N#CC1=C(N)SC(N)=C(C#N)C1c1ccc(Cl)c(Cl)c1 | 40.5
Cc1nc2ccc(S(=O)(=O)NC(C(=O)NCCc3ccccc3)C(C)C)cc2s1 (stereo not drawn) | -0.0115
Cc1nnc2c(Oc3ccc(-c4ccccc4)cc3)nc3ccccc3n12 | -7.23
COc1ccc(C(=O)NCc2nnc(SCC(=O)NCC3CCCO3)o2)cc1 (stereo not drawn) | 8.26
CCn1ncc(Br)c1C(=O)Nc1ccc(S(=O)(=O)Nc2ccc(OC)cc2)cc1 | -4.43
CN(C)c1ccc(-c2c(C#N)c(N)nc(S)c2C#N)cc1 | 7.55
C=CC/N=C/C1=C(O)CC(C)(C)CC1=O | -3.06
CCOC(=O)C1=NNC2C(=O)N(c3ccc(F)cc3)C(=O)C12 (stereo not drawn) | -5.48
Cc1ccc(-c2nc3cnn(-c4ccccc4)c(O)c-3n2)cc1 | 2
CCN1C(=O)C(=CNc2ccc3c(c2)-c2ccccc2C3)C(=O)N(CC)C1=O | -0.996
O=C(O)c1cccc2c1NC(C(=O)O)C1CC=CC21 (stereo not drawn) | 65.6
COc1ccc(/C=N/n2c(S)nnc2C(F)(F)F)cc1O | -3.04
O=C1c2cccnc2C(=O)N1Cc1ccc(S(=O)(=O)NCCc2ccc(Cl)cc2)s1 | -3.66
Cc1cc(-c2ccc(C)c(S(=O)(=O)N3CCN(CCOc4ccc(Cl)cc4)CC3)c2)on1 | -5.87
